Inconclusive results are not listed. Active and inactive are the calls of the source. Rule for the calls, unless noted: active = hit-call score of the fitted dose curve at least 0.9, where 1 is the maximum; inconclusive = response in the unintended direction; inactive = score below 0.9.

In experiment [1] the target is Retinoic acid receptor RXR-alpha (Homo sapiens) (UniProt P19793). The experiment in a line: ATG_RXRa_TRANS: Attagene TRANS-FACTORIAL HepG2 Assay for human Retinoid X Receptor alpha (RXRa) (AID 2283012). The procedure, abridged: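 HepG2 cells transiently transfected with multiplexed GAL4-UAS reporter units and chimeric NR-GAL4 fusions, dosed 24 h. Reporter mRNA measured by RT-PCR, FAM labelling, HpaI digestion and capillary electrophoresis; gain-of-signal fitted relative to DMSO baseline.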

Experiment [2] concerns the target human Thyroid Receptor alpha (THRa1), THRA (gene 7067) (UniProt P10827). The experiment is described as follows: ATG_THRa1_TRANS: Attagene TRANS-FACTORIAL HepG2 Assay for human Thyroid Receptor alpha (THRa1) (AID 2283014). The procedure, abridged:
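Reporter transcript induction, read by capillary electrophoresis of 6-FAM-labelled RT-PCR products, reflects activity of a transfected THRa1-Gal4 fusion in HepG2 liver cells. Cells were dosed for 24 h; activity was fitted in the positive direction against DMSO.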

For experiment [3], the target named is human Vitamin D Receptor (VDR), VDR (gene 7421) (UniProt P11473). The experiment is described as follows: ATG_VDR_TRANS: Attagene TRANS-FACTORIAL HepG2 Assay for human Vitamin D Receptor (VDR) (AID 2283022). The procedure, abridged: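 Steps: transfect HepG2 with GAL4-UAS-driven reporter constructs; dose compounds 24 h; isolate RNA, reverse-transcribe, PCR-amplify with 6-FAM-labelled primer extension and HpaI digestion; quantify fragments by capillary electrophoresis relative to DMSO.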

Read-out in experiment [4]: E-selectin (Homo sapiens) (UniProt P16581)
The experiment in a line: BSK_3C_Eselectin: BioMAP Diversity Plus: 3C Assay for Eselectin Biomarker Activity (AID 2283015; active = hit-call score of the fitted dose curve at least 0.9, where 1 is the maximum; inactive = score below 0.9;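 note: cell surface E-selectin protein quantified by ELISA 24 h after dosing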). The following applies: primary human endothelial cells (HUVEC); actives raise or lower the signal. A digest of the protocol:
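ELISA read-out of E-selectin on endothelial monolayers after 24 h chemical treatment. Human umbilical vein primary cells served as the system, with DMSO defining baseline activity for bidirectional fitting.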

Read-out in experiment [5]: Interleukin-1 alpha (IL1a), IL1A (gene 3552)
The experiment is described as follows: BSK_BE3C_IL1a: BioMAP Diversity Plus: BE3C Assay for Interleukin-1 alpha (IL1a) Biomarker Activity (AID 2283016; active = hit-call score of the fitted dose curve at least 0.9, where 1 is the maximum; inactive = score below 0.9). The following applies: primary human bronchial epithelial cells; actives raise or lower the signal. The procedure, abridged: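 Human primary bronchial epithelial cells (BE3C system) were dosed with compound and IL-1a measured by ELISA 24 h later. Activity was fitted bidirectionally against DMSO baseline; cytotoxicity was tracked in parallel cultures by SRB total-protein staining.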

Read-out in experiment [6]: Monocyte Chemoattractant Protein-1 (MCP1), CCL2 (gene 6347)
The experiment is described as follows: BSK_3C_MCP1: BioMAP Diversity Plus: 3C Assay for Monocyte Chemoattractant Protein-1 (MCP1) Biomarker Activity (AID 2283017; active = hit-call score of the fitted dose curve at least 0.9, where 1 is the maximum; inactive = score below 0.9). The following applies: primary human endothelial cells (HUVEC); actives raise or lower the signal. The procedure, abridged: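 ELISA read-out of MCP-1 from human umbilical vein endothelial cell cultures harvested 24 h post-dosing. Gain or loss of signal was fitted relative to DMSO.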

Read-out in experiment [7]: Monocyte Chemoattractant Protein-1 (MCP1), CCL2 (gene 6347)
The experiment is described as follows: BSK_4H_MCP1: BioMAP Diversity Plus: 4H Assay for Monocyte Chemoattractant Protein-1 (MCP1) Biomarker Activity (AID 2283018; active = hit-call score of the fitted dose curve at least 0.9, where 1 is the maximum; inactive = score below 0.9). The following applies: primary human endothelial cells (HUVEC); actives raise or lower the signal. The procedure, abridged:
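Human umbilical vein endothelial cells (4H system) dosed with chemical; MCP-1 measured by ELISA 24 h after dosing. Bidirectional curve fitting against DMSO negative control as baseline; parallel SRB total-protein staining tracks overt cytotoxicity.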

Read-out in experiment [8]: Human Leukocyte Antigen - DR isotype (HLADR), HLA-DRA (gene 3122)
The experiment is described as follows: BSK_3C_HLADR: BioMAP Diversity Plus: 3C Assay for Human Leukocyte Antigen - DR isotype (HLADR) Biomarker Activity (AID 2283019; active = hit-call score of the fitted dose curve at least 0.9, where 1 is the maximum; inactive = score below 0.9;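 for outcome: ELISA of cell-surface HLA-DR on HUVEC 24 h after dosing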). The following applies: primary human endothelial cells (HUVEC); actives raise or lower the signal. The procedure, abridged:
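ELISA readout of surface HLA-DR on human umbilical vein endothelium, taken 24 h after chemical treatment. Gain- and loss-of-signal were both fitted relative to DMSO.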

Read-out in experiment [9]: Interleukin-8 (IL8), CXCL8 (gene 3576)
The experiment is described as follows: BSK_3C_IL8: BioMAP Diversity Plus: 3C Assay for Interleukin-8 (IL8) Biomarker Activity (AID 2283020; active = hit-call score of the fitted dose curve at least 0.9, where 1 is the maximum; inactive = score below 0.9). The following applies: primary human endothelial cells (HUVEC); actives raise or lower the signal. The procedure, abridged:
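Primary human umbilical vein endothelial cells (3C system) were exposed to test chemical for 24 h, then IL-8 was quantified by ELISA. Responses were fitted bidirectionally against DMSO vehicle as baseline.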

Read-out in experiment [10]: Monokine induced gamma interferon (MIG), CXCL9 (gene 4283)
The experiment in a line: BSK_3C_MIG: BioMAP Diversity Plus: 3C Assay for Monokine induced gamma interferon (MIG) Biomarker Activity (AID 2283021; active = hit-call score of the fitted dose curve at least 0.9, where 1 is the maximum; inactive = score below 0.9). The following applies: primary human endothelial cells (HUVEC); actives raise or lower the signal. The procedure, abridged:
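Primary human umbilical vein endothelial cells in the 3C system were exposed to chemical for 24 h, after which MIG was quantified by ELISA. Activity was fitted bidirectionally against DMSO as negative control and baseline.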

The nature of experiment [11]: BSK_3C_SRB: Viability Assessment in the BioMAP Diversity Plus: 3C Assay (AID 2283023; active = hit-call score of the fitted dose curve at least 0.9, where 1 is the maximum; inactive = score below 0.9;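 note: fitted both ways against DMSO so a hit may be signal rise or drop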). The following applies: primary human endothelial cells (HUVEC). The procedure, abridged: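 Absorbance at 560 nm of sulforhodamine B-stained (0.1%) total protein served as a cytotoxicity readout in human umbilical vein endothelial cells, 24 h after chemical treatment. Signal was fitted bidirectionally relative to DMSO.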

Read-out in experiment [12]: Matrix Metallopeptidase 1 (MMP1), MMP1 (gene 4312)
The experiment is described as follows: BSK_BE3C_MMP1: BioMAP Diversity Plus: BE3C Assay for Matrix Metallopeptidase 1 (MMP1) Biomarker Activity (AID 2283024; active = hit-call score of the fitted dose curve at least 0.9, where 1 is the maximum; inactive = score below 0.9). The following applies: primary human bronchial epithelial cells; actives raise or lower the signal. The procedure, abridged:
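Primary human bronchial epithelial cells were dosed with test chemicals, and MMP1 levels were measured by ELISA 24 h later. Data were fitted bidirectionally against DMSO as the negative control and activity baseline.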

Read-out in experiment [13]: Pselectin, SELP (gene 6403)
The experiment is described as follows: BSK_4H_Pselectin: BioMAP Diversity Plus: 4H Assay for Pselectin Biomarker Activity (AID 2283026; active = hit-call score of the fitted dose curve at least 0.9, where 1 is the maximum; inactive = score below 0.9). The following applies: primary human endothelial cells (HUVEC); actives raise or lower the signal. The procedure, abridged:
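Primary human umbilical vein endothelial cells were exposed to test chemical for 24 h, then cell-surface P-selectin was quantified by ELISA. Activity was fitted bidirectionally against DMSO as negative control and baseline.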

A short description of experiment [14]: BSK_4H_SRB: Viability Assessment in the BioMAP Diversity Plus: 4H Assay (AID 2283027; active = hit-call score of the fitted dose curve at least 0.9, where 1 is the maximum; inactive = score below 0.9;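 note: cells exposed to compound for 24 h before staining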). The following applies: primary human endothelial cells (HUVEC). The procedure, abridged:
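Absorbance at 560 nm of SRB-stained total protein served as the viability read-out in confluent primary human umbilical vein endothelium 24 h after chemical treatment. Curves were fitted bidirectionally against DMSO as negative control.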

The nature of experiment [15]: BSK_BE3C_SRB: Viability Assessment in the BioMAP Diversity Plus: BE3C Assay (AID 2283028; active = hit-call score of the fitted dose curve at least 0.9, where 1 is the maximum; inactive = score below 0.9). The note with it: primary human bronchial epithelial cells. A digest of the protocol: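 Cells (human bronchial epithelial, primary) are treated with chemicals, and after 24 h the parallel cultures are fixed in 10% TCA. These are then stained with 0.1% SRB and read at 560 nm. Gain or loss of signal is fitted relative to DMSO.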

Read-out in experiment [16]: Thrombomodulin, THBD (gene 7056)
The experiment is described as follows: BSK_3C_Thrombomodulin: BioMAP Diversity Plus: 3C Assay for Thrombomodulin Biomarker Activity (AID 2283029; active = hit-call score of the fitted dose curve at least 0.9, where 1 is the maximum; inactive = score below 0.9). The following applies: primary human endothelial cells (HUVEC); actives raise or lower the signal. A digest of the protocol:
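Primary human umbilical vein endothelial cells (3C system) were exposed to chemical for 24 h, then thrombomodulin levels were measured by ELISA. Activity was fitted bidirectionally against the DMSO negative control as baseline.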

Read-out in experiment [17]: Urokinase-type plasminogen activator receptor (uPAR), PLAUR (gene 5329)
The experiment is described as follows: BSK_4H_uPAR: BioMAP Diversity Plus: 4H Assay for Urokinase-type plasminogen activator receptor (uPAR) Biomarker Activity (AID 2283030; active = hit-call score of the fitted dose curve at least 0.9, where 1 is the maximum; inactive = score below 0.9). The following applies: primary human endothelial cells (HUVEC); actives raise or lower the signal. A digest of the protocol: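 Cell-surface uPAR ELISA signal, measured 24 h after dosing human umbilical vein endothelial cells, was analyzed with bidirectional fitting relative to DMSO. Parallel SRB staining of total protein tracked overt cytotoxicity.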

Read-out in experiment [18]: Vascular endothelial growth factor receptor 2 (Homo sapiens) (UniProt P35968)
The experiment in a line: BSK_4H_VEGFRII: BioMAP Diversity Plus: 4H Assay for Vascular endothelial growth factor receptor 2 (VEGFR2) Biomarker Activity (AID 2283031; active = hit-call score of the fitted dose curve at least 0.9, where 1 is the maximum; inactive = score below 0.9). The following applies: primary human endothelial cells (HUVEC); actives raise or lower the signal. A digest of the protocol:
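ELISA read-out of VEGFRII in primary human umbilical vein endothelium, taken 24 h after chemical treatment. Responses are expressed relative to DMSO, with bidirectional fitting.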

Read-out in experiment [19]: Human Leukocyte Antigen - DR isotype (HLADR), HLA-DRA (gene 3122)
The experiment in a line: BSK_BE3C_HLADR: BioMAP Diversity Plus: BE3C Assay for Human Leukocyte Antigen - DR isotype (HLADR) Biomarker Activity (AID 2283032; active = hit-call score of the fitted dose curve at least 0.9, where 1 is the maximum; inactive = score below 0.9). The note with it: primary human bronchial epithelial cells; actives raise or lower the signal. The procedure, abridged:
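Human primary bronchial epithelial cells in the BE3C system were exposed to chemicals for 24 h, after which HLA-DR levels were quantified by ELISA. Activity was fitted bidirectionally, gain or loss of signal, against DMSO as negative control and baseline.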

The target of experiment [20] is human Retinoid X Receptor beta (RXRb), RXRB (gene 6257) (UniProt P28702). The experiment is described as follows: ATG_RXRb_TRANS: Attagene TRANS-FACTORIAL HepG2 Assay for human Retinoid X Receptor beta (RXRb) (AID 2283013). The procedure, abridged: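 HepG2 cells transiently transfected with multiplexed reporter units driven by GAL4-UAS and exogenous chimeric NR-Gal4 proteins; treated 24 h. Reporter mRNA measured by RT-PCR, 6-FAM labelling and capillary electrophoresis; gain-of-signal fitted versus DMSO baseline.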
Sequence of human Retinoid X Receptor beta (RXRb), RXRB (gene 6257) (P28702 whole entry, looked up, the tested form may be a part): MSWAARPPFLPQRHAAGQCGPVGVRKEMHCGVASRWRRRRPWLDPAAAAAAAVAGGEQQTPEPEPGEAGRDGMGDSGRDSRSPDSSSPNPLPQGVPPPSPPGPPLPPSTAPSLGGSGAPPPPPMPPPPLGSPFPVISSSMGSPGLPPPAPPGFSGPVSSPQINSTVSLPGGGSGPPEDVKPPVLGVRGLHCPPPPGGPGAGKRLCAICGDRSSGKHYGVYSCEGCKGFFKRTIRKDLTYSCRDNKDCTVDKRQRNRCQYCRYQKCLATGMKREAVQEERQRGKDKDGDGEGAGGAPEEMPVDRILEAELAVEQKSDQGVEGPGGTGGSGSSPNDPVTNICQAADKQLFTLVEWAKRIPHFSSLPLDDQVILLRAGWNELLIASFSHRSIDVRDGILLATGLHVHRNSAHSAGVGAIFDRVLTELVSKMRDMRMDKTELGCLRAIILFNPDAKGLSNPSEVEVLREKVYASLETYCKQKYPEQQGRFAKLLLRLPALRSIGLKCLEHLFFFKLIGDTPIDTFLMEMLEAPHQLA

Sequence of E-selectin (Homo sapiens) (P16581 whole entry, looked up): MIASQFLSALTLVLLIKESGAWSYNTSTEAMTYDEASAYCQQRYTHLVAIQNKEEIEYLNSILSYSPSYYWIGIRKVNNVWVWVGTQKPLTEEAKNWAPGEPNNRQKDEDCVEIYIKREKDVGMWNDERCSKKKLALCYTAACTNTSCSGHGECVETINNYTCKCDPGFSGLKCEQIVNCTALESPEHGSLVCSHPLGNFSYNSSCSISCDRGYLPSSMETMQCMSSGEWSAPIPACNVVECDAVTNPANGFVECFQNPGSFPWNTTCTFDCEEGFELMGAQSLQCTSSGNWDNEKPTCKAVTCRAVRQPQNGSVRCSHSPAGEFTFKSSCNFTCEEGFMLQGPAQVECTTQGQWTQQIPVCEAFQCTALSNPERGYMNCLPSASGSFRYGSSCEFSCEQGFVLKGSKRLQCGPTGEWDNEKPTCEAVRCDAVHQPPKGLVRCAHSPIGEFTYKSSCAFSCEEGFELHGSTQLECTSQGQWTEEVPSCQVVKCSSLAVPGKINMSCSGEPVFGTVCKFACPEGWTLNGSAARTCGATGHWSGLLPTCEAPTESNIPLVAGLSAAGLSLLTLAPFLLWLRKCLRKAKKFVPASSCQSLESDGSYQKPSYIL
Sequence of Retinoic acid receptor RXR-alpha (Homo sapiens) (P19793 whole entry, looked up, the tested form may be a part): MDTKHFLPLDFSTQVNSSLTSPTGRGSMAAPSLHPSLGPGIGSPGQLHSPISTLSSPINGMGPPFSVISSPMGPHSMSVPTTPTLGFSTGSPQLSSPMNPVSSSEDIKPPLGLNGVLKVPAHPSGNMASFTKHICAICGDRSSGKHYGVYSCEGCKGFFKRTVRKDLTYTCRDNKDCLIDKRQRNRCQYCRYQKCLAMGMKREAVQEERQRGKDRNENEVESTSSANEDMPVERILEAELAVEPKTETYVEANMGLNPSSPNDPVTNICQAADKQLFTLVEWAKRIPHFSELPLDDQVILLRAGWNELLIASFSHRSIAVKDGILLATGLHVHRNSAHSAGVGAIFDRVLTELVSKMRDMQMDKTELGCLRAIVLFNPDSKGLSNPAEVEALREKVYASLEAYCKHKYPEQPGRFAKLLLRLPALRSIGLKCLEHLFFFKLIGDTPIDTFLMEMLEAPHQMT
Sequence of human Thyroid Receptor alpha (THRa1), THRA (gene 7067) (P10827 whole entry, looked up, the tested form may be a part): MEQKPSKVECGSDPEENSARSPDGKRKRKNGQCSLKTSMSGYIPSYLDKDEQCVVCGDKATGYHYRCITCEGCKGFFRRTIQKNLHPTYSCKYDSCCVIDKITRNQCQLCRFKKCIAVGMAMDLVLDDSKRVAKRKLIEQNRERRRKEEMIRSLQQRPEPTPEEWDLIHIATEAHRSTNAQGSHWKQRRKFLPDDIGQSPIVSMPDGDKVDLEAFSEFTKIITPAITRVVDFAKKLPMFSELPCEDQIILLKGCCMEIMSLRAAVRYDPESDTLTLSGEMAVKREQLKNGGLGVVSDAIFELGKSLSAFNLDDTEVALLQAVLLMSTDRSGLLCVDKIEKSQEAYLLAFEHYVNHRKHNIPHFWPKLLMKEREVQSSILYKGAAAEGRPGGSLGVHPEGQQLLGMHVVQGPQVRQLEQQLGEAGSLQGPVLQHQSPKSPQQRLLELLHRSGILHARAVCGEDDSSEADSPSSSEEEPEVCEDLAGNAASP
Sequence of human Vitamin D Receptor (VDR), VDR (gene 7421) (P11473 whole entry, looked up, the tested form may be a part): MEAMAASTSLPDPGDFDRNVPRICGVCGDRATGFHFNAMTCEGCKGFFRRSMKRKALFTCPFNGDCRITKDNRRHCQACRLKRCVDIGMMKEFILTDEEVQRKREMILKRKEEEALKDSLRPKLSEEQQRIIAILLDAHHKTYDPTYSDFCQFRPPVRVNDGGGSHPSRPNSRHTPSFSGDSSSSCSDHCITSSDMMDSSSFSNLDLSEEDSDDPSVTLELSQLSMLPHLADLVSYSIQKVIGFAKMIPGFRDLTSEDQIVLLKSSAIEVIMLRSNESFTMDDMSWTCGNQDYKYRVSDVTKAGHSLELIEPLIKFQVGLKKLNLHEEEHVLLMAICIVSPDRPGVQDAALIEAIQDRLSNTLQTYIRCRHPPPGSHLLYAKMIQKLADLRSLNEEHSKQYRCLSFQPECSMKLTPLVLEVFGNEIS

Take `CCCCO`: the compound was classed as inactive in experiment [1], in experiment [2] and in experiment [3].

With `CC(O)C(C)O` (stereo unspecified), the outcome in experiment [1], in [2] and in experiment [3] was inactive.

Consider `COc1cc2ncnc(Nc3cccc(Cl)c3)c2cc1OC`, for which the compound was classed as inactive in [1], in experiment [2] and in [3].

In the case of `NCCOCCO`, the compound was called inactive in experiment [1] and in [2].

Regarding `Cc1ccc(Nc2ccc(O)c3c2C(=O)c2ccccc2C3=O)cc1`, the result in experiment [1], in experiment [2], in experiment [4], in experiment [5], in experiment [6] and in experiment [7] was inactive. Further, the outcome in [8], in experiment [9], in [10], in [3], in [11] and in experiment [12] was inactive. Also, the result in experiment [13], in experiment [14], in [15], in [16], in experiment [17] and in [18] was inactive.

On to `O=P(c1ccccc1)(c1ccccc1)c1ccccc1`, for which the outcome in experiment [1], in experiment [4], in [5], in experiment [6], in [7] and in experiment [8] was inactive. Moreover, the outcome in experiment [9], in [11], in experiment [12], in [13], in [14] and in experiment [15] was inactive. Besides, the outcome in [16], in experiment [17] and in experiment [18] was inactive.

Consider `COc1ccc(OC)c(OC)c1`, for which the result in [1], in experiment [2] and in experiment [3] was inactive.

For `O=C(O)c1cccc(C(F)(F)F)c1`, the outcome in experiment [1] and in experiment [3] was inactive.

Take `Nc1cc(Cl)c(O)c(Cl)c1`: the result in experiment [1], in experiment [2] and in [3] was inactive.

Take `C=COCCOCCOCCOC=C`: the call in experiment [1], in experiment [2] and in experiment [3] was inactive.

Regarding `CNCCCC12CCC(c3ccccc31)c1ccccc12`, the call in experiment [1] and in [3] was inactive.

On to `CNC[C@H](O)c1cccc(O)c1`, for which the outcome in experiment [10] was inactive.

On to `Cc1ccc2n[nH]nc2c1`, for which the outcome in [10] and in experiment [19] was inactive.

In general, AC50 refers to the concentration giving half of the maximal activity seen. With `CCN(CC)c1ccc(C(=C2C=CC(=[N+](CC)CC)C=C2)c2ccc(S(=O)(=O)O)cc2S(=O)(=O)[O-])cc1`, in experiment [20], the AC50 was 100 µM (active). Further, the compound was called inactive in experiment [2] and in experiment [3].

As to `O=C1O[C@@H]2[C@@H](O)[C@H](O)O[C@@H]2[C@H]1O`, the compound was called inactive in [20] and in [3].

Turning to `CCCCCC(CO)CCC` (stereo unspecified), the compound was classed as inactive in experiment [20], in experiment [2] and in [3].

Consider `Cc1ccc2sc3cccc(C)c3c2c1`, for which the compound was classed as inactive in [20], in [2] and in experiment [3].

With `Cc1ccc(C(=O)c2cc(O)c(O)c([N+](=O)[O-])c2)cc1`, the compound was classed as inactive in experiment [20], in experiment [2] and in experiment [3].

As for `NCCCN1CCOCC1`, the compound was classed as inactive in experiment [20], in [2] and in experiment [3].

With `CCC(C)CCCC(C)(C)O` (stereo unspecified), the outcome in [20], in [2] and in experiment [3] was inactive.

For `c1ccc2c(c1)c1cccc3ccc4cccc2c4c31`, the AC50 in [20] is 10.2 µM (active); in [8] it was 0.206 µM (active). Also, the outcome in experiment [2], in [4], in experiment [5], in [6], in [7] and in experiment [9] was inactive. In addition, the result in [11], in experiment [12], in experiment [13], in [14], in [15] and in experiment [16] was inactive. For the same compound, the result in experiment [17] and in [18] was inactive.

The values above are taken from PubChem BioAssay (EPA / NIEHS).
